Test results from PubChem BioAssay (NCATS).
Records with an inconclusive call do not appear. The source made the active and inactive calls. Calls follow the shape of the dose curve; as a rule, active = well fitted inhibition curve with a large enough effect; inconclusive = small, poorly fitted or top-dose-only effect; inactive = flat fitted curve, though single readings scatter.

Tests used:
Assay in all cases: qHTS profiling for inhibitors of Plasmodium falciparum proliferation (AID 504749); also: nearly all actives have a fitted effect of over 60% in size
Conditions in all cases: P. falciparum in erythrocytes, SYBR Green DNA, 72 h; series mostly up to 28.7 µM
ATS95 = system: ATS95
Method in brief: (§1)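 Infected RBCs, 0.3% parasitemia/2.5% Hct final; cpd 72 h, 37 C, 5% CO2; lysis buffer with saponin/triton/SYBR Green I, o/n RT dark; FI 485/535; norm. to artemisinin (0.29 uM) and DMSO.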

C2A = system: C2A
Method in brief: as §1

CP185 = system: CP185
Method in brief: as §1

CP191 = system: CP191
Method in brief: as §1

CP192 = system: CP192
Method in brief: as §1

CP194 = system: CP194
Method in brief: as §1

CP201 = system: CP201
Method in brief: as §1

CP203 = system: CP203
Method in brief: as §1

CP211 = system: CP211
Method in brief: as §1

CP215 = system: CP215
Method in brief: as §1

CP217 = system: CP217
Method in brief: as §1

CP237 = system: CP237
Method in brief: as §1

CP238 = system: CP238
Method in brief: as §1

CP247 = system: CP247
Method in brief: as §1

CP250 = system: CP250
Method in brief: as §1

CP252 = system: CP252
Method in brief: as §1

CP256 = system: CP256
Method in brief: as §1

CP262 = system: CP262
Method in brief: as §1

CP265 = system: CP265
Method in brief: as §1

CP260 = system: CP260
Method in brief: as §1

Measured: Potency

O=[n+]1ccn([O-])c2ccccc21
not listed: CP260
inactive: all other assays above

Cc1ccccn1
inactive: all assays above

CC(C)(C)c1ccc2c(S(=O)(=O)O)c(C(C)(C)C)ccc2c1
inactive: all assays above

CCSc1ccc2c(c1)N(CCCN1CCN(C)CC1)c1ccccc1S2
inactive: all assays above

O=[N+]([O-])c1c(Cl)cccc1-c1c[nH]cc1Cl
not listed: CP260
inactive: all other assays above

CCCCC
not listed: CP262
inactive: all other assays above

Cc1cccc(Nc2ncccc2C(=O)O)c1C
not listed: CP260
inactive: all other assays above

O=C1N=C2SCCN2C(=O)C1Cc1ccc(Cl)cc1 (configuration not stated)
not listed: CP260
inactive: all other assays above

C(=C\c1ccncc1)/c1ccccc1
not listed: CP262
inactive: all other assays above

CC12CCC(C[N+](C)(CCC[N+](C)(C)C)C1)C2(C)C (configuration not stated)
not listed: CP262
inactive: all other assays above

O=C(O)Cc1nn(Cc2ccc(Br)cc2F)c(=O)c2ccccc12
inactive: all assays above

CCC(C(=O)NC(N)=O)c1ccccc1 (configuration not stated)
not listed: CP260
inactive: all other assays above

FC(F)(F)COCC(F)(F)F
inactive: all assays above

CC(C)(C)CC(C)(C)c1cc(Cc2cc(C(C)(C)CC(C)(C)C)cc(-n3nc4ccccc4n3)c2O)c(O)c(-n2nc3ccccc3n2)c1
inactive: all assays above
